The sample as a whole holds a higher share of hits than the screen did.
PKM2 inhibitor = qHTS Assay for Inhibitors of Human Muscle isoform 2 Pyruvate Kinase. Pyruvate kinase PKM (Homo sapiens), P14618. purified PKM2, ATP generation, Kinase-Glo luminescence. Potency, µM (doses to about 57.5 µM), for the others: top-dose activity change, negative = inhibition, actives largely listed as inhibitors. actives 0.058% (n = 260,000). AID 1634, 2009; active = well fitted inhibition curve with a large enough effect; note: nearly all actives have a fitted effect of over 60% in size
Target sequence (P14618 whole entry, looked up, canonical isoform): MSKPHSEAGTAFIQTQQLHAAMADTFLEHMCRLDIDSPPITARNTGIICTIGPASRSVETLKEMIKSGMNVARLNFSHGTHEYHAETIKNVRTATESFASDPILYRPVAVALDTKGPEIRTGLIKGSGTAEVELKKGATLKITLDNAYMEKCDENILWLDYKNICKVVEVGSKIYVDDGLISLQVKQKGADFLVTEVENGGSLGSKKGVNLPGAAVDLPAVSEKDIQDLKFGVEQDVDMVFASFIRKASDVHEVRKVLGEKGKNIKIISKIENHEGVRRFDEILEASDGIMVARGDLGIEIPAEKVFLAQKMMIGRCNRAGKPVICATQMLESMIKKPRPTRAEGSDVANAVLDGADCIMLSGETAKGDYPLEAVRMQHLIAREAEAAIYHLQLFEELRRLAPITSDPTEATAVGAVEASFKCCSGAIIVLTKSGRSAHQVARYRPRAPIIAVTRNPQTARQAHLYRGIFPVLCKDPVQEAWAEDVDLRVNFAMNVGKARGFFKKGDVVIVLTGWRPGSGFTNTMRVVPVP
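Enzyme run at intermediate activity with final 0.1 mM ADP, 0.5 mM PEP (50 mM imidazole pH7.2, 50 mM KCl, 7 mM MgCl2), incubated 1 h at r.t. ATP formed read by Kinase-Glo luminescence, normalized to no-enzyme (full inhibition) and uninhibited wells.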
The depositor's hits bear a star; [ ] = another dose, or the depositor's remark. Potency is the fitted concentration of half-maximal effect.

SMILES	PKM2 inhibitor
COc1ccccc1S(=O)(=O)N1CCN(S(=O)(=O)c2ccccc2C#N)CC1	87%
NC(=O)COC(=O)CCSc1ccc(Cl)cc1	44%
COc1ccc(CNC(=O)c2c(C)nc3ccccn23)cc1	43%
CNc1ccccc1-c1nc2ccccc2n(C)c1=O	1%
CCN(C(=O)CSc1cc(C)c2cccc(C)c2n1)C1CCS(=O)(=O)C1 (stereo unspecified)	130%
Clc1cc2c(c(CSc3nc4ccccc4n4cccc34)c1)OCOC2	30%
Cc1cc(C)n2c(Nc3ccc4c(c3)OCCO4)c(-c3ccc(C)o3)nc2n1	43%
O=S(=O)(NCCSc1ccccn1)c1ccc(Br)cc1	96%
CC1CCN(C(=O)c2ccc(NS(=O)(=O)c3cccc4cccnc34)cc2)CC1	103%
Cc1ccc(S(=O)(=O)CCN2C=CC(C(F)(F)F)=NCC2)cc1	36%
O=C(CCC(=O)N1CCN(S(=O)(=O)c2ccc3ccccc3c2)CC1)NCC(F)(F)F	49%
CS(=O)(=O)N1CCN(c2ccc([N+](=O)[O-])c(NCc3cccnc3)c2)CC1	87%
CC1=NNC(=O)/C1=C\c1cn(-c2ccccc2)nc1-c1ccccc1	30%
Brc1ccc(-c2nc(-c3ccccn3)no2)o1	18µM*
Cc1cc(C)nc(SCc2cc(=O)c(OC(=O)c3ccc(S(=O)(=O)N4CCCC4)cc3)co2)n1	47%
Cc1nc2sccn2c(=O)c1S(=O)(=O)Nc1cccc(Cl)c1C	77%
CC(=O)Nc1ccc(C(=O)OCc2ccccc2Br)cc1	1%
Cn1c(=O)n(C)c2cc(NS(=O)(=O)c3cccs3)ccc21	36%
Cc1ccc(N2C(=O)c3ccccc3C2O)nc1 (stereo unspecified)	11µM*
Cc1ccc(Cl)cc1NS(=O)(=O)c1ccc2oc(=O)ccc2c1	52%
COc1ccc(OC)c2c(C)c(C)[nH]c12	51%
COc1cccc(NC(=O)CSc2ccc(-c3sc(C)nc3C)nn2)c1	36%
O=C(c1ccc2c3n(nc2c1)-c1ccccc1CO3)N1CCOCC1	14µM*
Cc1ccc(S(=O)(=O)Nc2cc(C)c(O)c(Sc3n[nH]c(C)n3)c2)cc1	32%
N/C(=N/OC(=O)c1ccccc1F)c1nonc1N	16µM*
SMILES	PKM2 inhibitor
O=S(=O)(c1ccccc1)N1CC=C(c2ccccc2)CC1	32%
CCCCNc1nnc(SCC(=O)c2c[nH]c3ccccc23)s1	30%
C(=C\c1nc2ccccc2[nH]1)/c1ccccc1	14µM*
CCOC(=O)C1=NN(C(=O)Nc2ccc(OC)cc2)C2C(=O)N(c3cccc(C(F)(F)F)c3)C(=O)C12 (stereo unspecified)	2%
COc1ccc(NC(=O)c2cc(-c3ccc(C)o3)nc3ccccc23)cc1OC	39%
CCc1ccc(OCCCC(=O)Nc2ccc(S(N)(=O)=O)cc2)cc1	94%
Cn1c(CCNC(=O)c2ccco2)nc2cc(NS(=O)(=O)c3ccc(Cl)cc3)ccc21	82%
Cc1ccc(-c2nc(CN(Cc3cnn(C)c3)C(C)C)c(C)o2)o1	41%
COC(=O)[C@@]1(Cc2ccc(F)cc2)[C@H]2c3cc(C(=O)N4CCCC4)n(Cc4ccc(C)o4)c3C[C@H]2CN1C(=O)c1ccccc1	62%
COc1ccc(-c2nc(NC(=O)c3[nH]c(C)c(C(C)=O)c3C)sc2C)cc1	79%
O=C(COc1ccccc1C(=O)N/N=C\c1ccc(O)c(O)c1)N/N=C/c1ccc(O)c(O)c1	56%
Cn1c(/C=C/c2ccccc2)nc2ccccc21	13µM*
O=C(CN1CCCCC1)Nc1ccc(Br)cc1[N+](=O)[O-]	34%
Nc1nc(-c2ccccc2)cn1N	78%
O=C(Nc1nc2c(F)cc(F)cc2s1)C1CC(=O)N(Cc2ccco2)C1 (stereo unspecified)	35%
COc1cccc(-n2cn[nH]c2=S)c1	14µM*
FC(F)(F)c1ccccc1NC(=S)NC1CCN(Cc2ccccc2)CC1	30%
CCOC(=O)c1sc(S(C)=O)c2c1CCc1conc1-2 (stereo unspecified)	66%
CCc1nn(C(C)C(=O)NC(C)CCc2ccco2)c(=O)c2cc3occc3n12 (stereo unspecified)	46%
Cc1nc(N=Nc2ccc(O)cc2)n[nH]1	13µM*
Cc1ccc(CNC(=O)[C@H](C)[C@H]2C[C@]2(C)[C@H](NC(=O)OCc2ccccc2)c2ccccc2)o1	43%
COc1cc([N+](=O)[O-])ccc1NC(=O)CSc1nccn1C	91%
NC(=O)c1oc2ccccc2c1NC(=O)CCc1ccccc1	5%
Cc1ccc(-n2[nH]c(C)c(/C=N/n3c(C)nc4ccccc4c3=O)c2=O)cc1	13µM*
COc1ccc(S(=O)(=O)NCc2c(-c3ccccc3)noc2C)c(OC)c1	78%
Cc1ccnc(NS(=O)(=O)c2ccc3c(c2)CCO3)c1	42%
COc1ccc(NC(=O)Nc2ccccc2C(N)=O)cc1	25µM*
c1ccc2nc(-c3nc4ccccc4o3)ccc2c1	18µM*
Cn1c(CSc2nnc(SCc3ccccc3)s2)nc2ccccc21	100%
Cc1ccc(-c2cc3c(nn2)-c2ccccc2C3=O)cc1	13µM*
